# Experimental data from the OligoGym collection.
# Target: CBWD1
# Assay: pooled miR-30 sensor sort-seq; sequence = guide strand
# Details: shRNA
# Further: reference of the scale not given here.
row,Sequence,sensor-assay potency score (higher = more potent)
1,TTCTTCTGGAACCAGGTCTGTT,-0.933
2,TACATCTTCTTCTGGAACCAGG,-0.734
3,TTGTCTAGTAGCTTCATTGATA,-0.639

# Target: CBWD2
# Assay: as above
# Details: shRNA
row,Sequence,sensor-assay potency score (higher = more potent)
1,TATTTTGAATCCACTATAGTTA,-0.411
2,TTTATGGATCTAATTGTCGCTC,-0.0827
3,TTATGGATCTAATTGTCGCTCT,0.237

# Target: CBWD3
# Assay: as above
# Details: shRNA
row,Sequence,sensor-assay potency score (higher = more potent)
1,TCTTCTGGAACCAAGTCTGTTT,-0.303
2,TATTATCCAATCCTTTTGATAA,-1.72
3,TTTATTATCCAATCCTTTTGAT,-0.0523
4,TACATCTTCTTCTGGAACCAAG,-0.337
5,TTATCCAATCCTTTTGATAAGA,-1.37
6,TTGTCGTTCTTAATTTCTTTAC,-1.76
7,TTTATGGATCTAATTGTCGTTC,-0.438
8,TTACATCTTCTTCTGGAACCAG,0.201
9,TTATTATCCAATCCTTTTGATA,-1.04

# Target: CBX5
# Assay: as above
# Details: shRNA
row,Sequence,sensor-assay potency score (higher = more potent)
1,TAAAATGCTATCACAATTTGTG,-0.0381
2,TTTAGATTTGATGTCATCGGCA,-0.103
3,TAGATATTCCACTTGTCCCTTA,0.296
4,TTAGATTTGATGTCATCGGCAC,0.364
5,TTACTTTCTGACTTCTCCCTGG,0.106
6,TTAGGAACATTAAATCACCACA,-0.835
7,TCACATTAGCTTCTTTTGCAAG,-1.01
8,TATACTTTTTCATAAATTCAGA,-1.38
9,TTTTAGATTTGATGTCATCGGC,-0.344
10,TTTGATGTCATCGGCACTGTTT,-0.553
11,TAAATTCAGAAATTAGCTCAGG,-0.159
12,TTAAATCACCACAGGAATCTGT,-0.0279

# Target: CBX7
# Assay: as above
# Details: shRNA
row,Sequence,sensor-assay potency score (higher = more potent)
1,TAGTTCTTTGAAAGTGACCAGG,-0.792
2,TTCTTTGAAAGTGACCAGGAAG,-1.2
3,TCGATGGCTGTGGCTCTCCAGG,-1.84
4,TACTCGACTTTACCCTTCCGCA,-1.36
5,TCGTAGGCCATGACGAGGCGGG,-0.996
6,TTCCGCACGCGCTTCTTCCGGA,-0.445
7,ATACTCGACTTTACCCTTCCGC,-0.334
8,TCCACTTCACCAGATACTCGAC,-1.35
9,TTTAACTCCCAGAACCAGCTGC,0.312
10,TAGAGGAGAATGATAATGGTGG,0.263
11,ATACATCACACAACTTAGCAGA,-0.583
12,TGTACTTTGGGGGCCATCCTTT,-1.24
